One test has as its system CRL-7250. As to the kind of experiment: Cytotoxic Profiling of Annotated Libraries Using Quantitative High-Throughput Screening (AID 1296008). Further: nearly all actives have a fitted effect of over 60% in size. Further: potency means the concentration at half of the fitted maximal effect. On max response: on the % scale 0 is the no-effect control and ±100 the full control effect. To be noted: Five cell lines viability, CellTiter-Glo ATP luminescence, 48-72 h; max response: stronger effect = lower value. Put shortly: (§1)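 Cytotoxicity was measured as CellTiter-Glo ATP luminescence, read after 10 min at room temperature. Compound treatment of the cells lasted 48 or 72 hr at 37 degrees Celsius in a qHTS format.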
In general terms: ATP-based viability assays read luminescence as a measure of living cells.

Test [1] relates to HaCat. Described as above. To be noted: Five cell lines viability, CellTiter-Glo ATP luminescence, 48-72 h; max response: stronger effect = lower value. Put shortly: as §1
For test [2], the system named is NIH3T3. The description is as above. The note with it: Five cell lines viability, CellTiter-Glo ATP luminescence, 48-72 h; max response: stronger effect = lower value. Put shortly: as §1
Test [3] relates to HACAT. As to the kind of experiment: qHTS assay to identify novel small-molecules to repurpose for Merkel cell carcinoma treatment (AID 1296009). Further: nearly all actives have a fitted effect of over 60% in size. The note with it: MCC and control cell lines, CellTiter-Glo viability, 72 h; at 44.8 µM (top of the series) unless noted. Put shortly:
(§2)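 72 hr, 37 degree celsius; NPC 8-pt / MIPE 11-pt dose response; compound pinned in DMSO; CellTiter-Glo, 10 min RT, luminescence; normalized to no-cell and DMSO controls.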
Background: In qHTS, concentration-response curves come from the screen itself.

Another test relates to C33A. As to the kind of experiment: Primary qHTS to identify gynecologic anti-cancer compounds using libraries of approved drugs and bioactive compounds (AID 1345084). Further: on the % scale 0 is the no-effect control and ±100 the full control effect; nearly all actives have a fitted effect of over 55% in size. The note with it: Gynecologic cancer cell panel viability, ATPlite luminescence, 48 h; series mostly up to 57.5 µM. Put shortly:
(§3)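 Five-concentration response, 48 h; readout is ATP-driven luciferase luminescence.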

In another test the test system is CAOV3. Described as above. To be noted: Gynecologic cancer cell panel viability, ATPlite luminescence, 48 h; series mostly up to 57.5 µM. A digest of the protocol:
as §3

The subject of a further test is CASKI. The description is as above. The note with it: Gynecologic cancer cell panel viability, ATPlite luminescence, 48 h; series mostly up to 57.5 µM. Put shortly:
as §3

The test system of a further test is Es-2. Described as above. To be noted: Gynecologic cancer cell panel viability, ATPlite luminescence, 48 h; series mostly up to 57.5 µM. A digest of the protocol: as §3
The subject of the next test is HeLa. Described as above. To be noted: Gynecologic cancer cell panel viability, ATPlite luminescence, 48 h; series mostly up to 57.5 µM. Put shortly: as §3
The next test relates to Hek293T. Described as above. To be noted: Gynecologic cancer cell panel viability, ATPlite luminescence, 48 h, control line for the selectivity index; series mostly up to 57.5 µM. A digest of the protocol: as §3
The test system of a further test is JEG-3. Described as above. To be noted: Gynecologic cancer cell panel viability, ATPlite luminescence, 48 h; series mostly up to 57.5 µM. Put shortly: as §3
The test system of a further test is OV90. Described as above. The note with it: Gynecologic cancer cell panel viability, ATPlite luminescence, 48 h; series mostly up to 57.5 µM. A digest of the protocol: as §3
The test system of another test is PA-1. The description is as above. To be noted: Gynecologic cancer cell panel viability, ATPlite luminescence, 48 h; series mostly up to 57.5 µM. A digest of the protocol: as §3
The subject of another test is KB-3-1. The test is described as follows: Cytotoxic Profiling of Annotated Libraries Using Quantitative High-Throughput Screening (AID 1296008). Further: nearly all actives have a fitted effect of over 60% in size. Further: potency means the concentration at half of the fitted maximal effect. On max response: on the % scale 0 is the no-effect control and ±100 the full control effect. To be noted: Five cell lines viability, CellTiter-Glo ATP luminescence, 48-72 h; max response: stronger effect = lower value. A digest of the protocol:
as §1

For test [4], the system named is NIH3T3. The test is described as follows: qHTS assay to identify novel small-molecules to repurpose for Merkel cell carcinoma treatment (AID 1296009). Further: nearly all actives have a fitted effect of over 60% in size. The note with it: MCC and control cell lines, CellTiter-Glo viability, 72 h; series mostly up to 44.8 µM. Put shortly:
as §2

SMILES strings stand for the structures. Results filed as inconclusive are left out. A number with no mark means an inactive call. Active and inactive are the calls of the source. The call rests on the fitted dose curve; in most records, active means well fitted curve in the direction sought with a large enough effect; inconclusive means small, poorly fitted or top-dose-only effect, or another doubt; inactive means no such curve, though single readings can be large; an effect the other way counts as inactive or inconclusive.

Experimental findings from PubChem BioAssay (NCATS) are described below.

Consider `CCN(CC)CCCS(=O)(=O)N[C@H](CCc1ccccc1)c1nc(Cc2ccc(Br)cc2)no1`, for which the max response in the test on CRL-7250 was -4.82%; in the test on NIH3T3 [2], -16.9%. The outcome in the test with HaCat [1] and in the test with HACAT [3] was inactive. The Potency result in the test on C33A, with CAOV3, in the test with CASKI, in the test with Es-2, in the test with HeLa and in the test on Hek293T was “inactive” each time. Also, the Potency result with JEG-3, in the test on OV90 and with PA-1 was “inactive” each time.

In the case of `C=CC(=O)N1CCC[C@@H](n2nc(-c3cccc(C(=O)Nc4ccc(C(C)C)c(C)c4)c3)c3c(N)ncnc32)C1`, the Potency was 20.6 µM (active) with CRL-7250 and 16.4 µM (active) in the test with HaCat [1]. The max response in the test on KB-3-1 was -9.98%. Also, the Potency entry in the test on Hek293T, in the test on JEG-3 and in the test on PA-1 was “inactive” each time.

Regarding `C[C@]12CC[C@@H]3c4ccc(O)c(O)c4CC[C@H]3[C@@H]1CCC2=O`, the values for the max response with CRL-7250 and with NIH3T3 [2] were -7.43% and -17.9%, respectively. The result in the test on HaCat [1] and in the test with HACAT [3] was inactive. Besides, the Potency result with C33A, in the test with CAOV3, with CASKI, with Es-2, in the test on HeLa and in the test with Hek293T was “inactive” each time. Moreover, the Potency result with JEG-3, with OV90 and in the test on PA-1 was “inactive” in each case.

Consider `CC(C)(F)CC(NC(c1ccc(-c2ccc(S(C)(=O)=O)cc2)cc1)C(F)(F)F)C(=O)NC1(C#N)CC1` (configuration not stated), for which the max response with CRL-7250 was -1.34%. The compound was classed as inactive with HaCat [1], with NIH3T3 [2] and in the test on HACAT [3]. The Potency entry in the test on NIH3T3 [4], in the test with C33A, in the test with CAOV3, with CASKI, in the test with Es-2 and in the test on HeLa was “inactive” each time. In addition, the Potency result in the test on Hek293T, in the test with JEG-3, in the test with OV90 and with PA-1 was “inactive” throughout.

As for `C=C1/C(=C/C=C2\CCC[C@]3(C)[C@@H]([C@H](C)/C=C/[C@@H](C)C(C)C)CC[C@@H]23)C[C@@H](O)C[C@@H]1O`, the max response in the test with CRL-7250 is 1.9%. For the same compound, the outcome in the test with HaCat [1] and with HACAT [3] was “inactive; activator” throughout. The Potency in the test with NIH3T3 [2] is 0.326 µM (active). Also, the Potency result with C33A, in the test with CAOV3, in the test on CASKI, in the test with Es-2, in the test on HeLa and in the test with Hek293T was “inactive” in each case. Besides, the Potency result in the test on JEG-3, with OV90 and with PA-1 was “inactive” throughout.

On to `CC(C)(O)c1ccn2c(-c3ccc(F)c(-c4ccc(F)cc4C#N)c3)cnc2c1F`, for which the max response was -19.9% in the test on CRL-7250 and -2.51% in the test with NIH3T3 [2]. Further, the compound was classed as inactive with HaCat [1] and in the test on HACAT [3]. Besides, the Potency result in the test on C33A, with CAOV3, in the test with CASKI, in the test on Es-2, in the test with HeLa and with Hek293T was “inactive” throughout. Besides, the Potency entry in the test with JEG-3 and in the test on OV90 was “inactive” each time.

Regarding `COc1ccccc1C(=O)Nc1cccc(NC(=O)c2cccc(C)c2)c1`, the max response in the test with CRL-7250 is -5.11%; in the test on HaCat [1], 3.09%; in the test on KB-3-1, 4.14%. The Potency result in the test on CAOV3, with CASKI, in the test with Es-2, in the test with HeLa, with Hek293T and with JEG-3 was “inactive” in each case. Besides, the Potency entry with OV90 and in the test with PA-1 was “inactive” throughout.

As to `CCCCCCCOc1cc2c(cc1/C(C)=C/c1ccc(C(=O)O)cc1)C(C)(C)CCS2(=O)=O`, the compound was classed as inactive with CRL-7250, in the test on HaCat [1], in the test on NIH3T3 [2] and with HACAT [3]. The Potency result with NIH3T3 [4], in the test on C33A, with CAOV3, with CASKI, in the test on Es-2 and with HeLa was “inactive” throughout. Moreover, the Potency result in the test with Hek293T, with JEG-3, with OV90 and in the test on PA-1 was “inactive” in each case.

For the compound `COC(=O)/C=C/C=C/C(=O)OC1C=C2COC(=O)C2(O)C2(C)CCCC(C)(C)C12` (configuration not stated), the result with CRL-7250 and with HaCat [1] was inactive. Moreover, the max response in the test on NIH3T3 [2] was -4.83%. In addition, the outcome in the test with HACAT [3] was “inactive [at 17.4 µM]”. Besides, the Potency entry with C33A, with CAOV3, in the test on CASKI, in the test with Es-2, in the test with HeLa and with Hek293T was “inactive” each time. Also, the Potency result in the test with JEG-3, with OV90 and in the test on PA-1 was “inactive” in each case.

With `C=C1C(OC2OC(CO)C(O)C(O)C2O)CC2C(C)(C)C(O)CCC2(C)C1CC/C(C)=C\COC(=O)CC(=O)O` (configuration not stated), the max response was -0.672% with CRL-7250 and 3.9% in the test on NIH3T3 [2]. In addition, the result in the test with HaCat [1] was inactive. Moreover, the outcome with HACAT [3] was “inactive [at 17.4 µM]”. The Potency entry in the test on C33A, in the test with CAOV3, with CASKI, with Es-2, in the test on HeLa and in the test with Hek293T was “inactive” throughout. In addition, the Potency result with JEG-3, with OV90 and in the test with PA-1 was “inactive” each time.

In the case of `Cc1nnc(-c2ccc(-c3ccc(C(=O)Nc4ccc(O)c(N5CCN(C)CC5)c4)cc3)c(C)c2)o1`, the max response in the test on CRL-7250 was 3.58%. The compound was classed as inactive in the test with HaCat [1], in the test on NIH3T3 [2] and with HACAT [3]. Moreover, the Potency entry with NIH3T3 [4], in the test on C33A, in the test on CAOV3, in the test on CASKI, in the test with Es-2 and in the test with HeLa was “inactive” throughout. For the same compound, the Potency result in the test with Hek293T, with JEG-3, in the test with OV90 and in the test on PA-1 was “inactive” each time.

In the case of `COc1cc(C(=O)O)ccc1NC(=O)C1NC(CC(C)(C)C)C(C#N)(c2ccc(Cl)cc2F)C1c1cccc(Cl)c1F` (configuration not stated), the max response was -18.8% in the test with CRL-7250 and -5.77% in the test on NIH3T3 [2]. Also, the call in the test with HaCat [1] and with HACAT [3] was inactive. Moreover, the Potency entry in the test with C33A, with CAOV3, with CASKI, in the test on Es-2, with HeLa and with Hek293T was “inactive” each time. The Potency entry with JEG-3, with OV90 and with PA-1 was “inactive” in each case.

As for `Cc1onc(-c2ccccc2)c1C(=O)N1CCN(c2ccc([N+](=O)[O-])cc2Cl)CC1`, the max response in the test with CRL-7250 was -3.78%; in the test with NIH3T3 [2] it was 4.81%. The result in the test with HaCat [1] and in the test with HACAT [3] was inactive. For the same compound, the Potency entry with C33A, in the test with CAOV3, in the test on CASKI, with Es-2, in the test with HeLa and in the test on Hek293T was “inactive” throughout. In addition, the Potency result in the test on JEG-3, in the test on OV90 and in the test on PA-1 was “inactive” throughout.
